Screens deposited in PubChem by National Center for Advancing Translational Sciences (NCATS).
Most compounds without a hit are left out; they make up all but 19% or so of the library.
IL1B secr inh: inflammasome signaling inhibition, IL-1 beta readout; THP-1 LPS/ATP IL-1B secretion, AlphaLISA, 16 h; stronger effect = lower value; AID 743279; activity change, % at 57.5 µM; 360,000 compounds, 4.7% hits; in the data active means activity change below about -50%; inconclusive means mostly about -30% to -49%
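THP-1 cells pretreated 1 hr with compounds (up to 57.5 uM final), then stimulated with LPS (250 ng/mL final) plus ATP (1.25 mM final); secreted IL-1B measured by AlphaLISA after 16 hr, decreased signal indicating inhibition.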
HT1080NT lethal: kills 2HG-producing HT-1080-NT fibrosarcoma cells; HT-1080-NT fibrosarcoma viability, CellTiter-Glo ATP luminescence, 48 h; Potency, µM (doses to about 46.1 µM), for inactives: at the highest dose activity, negative = less viability, hits mostly cytotoxic; 360,000 compounds, 1.6% hits;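 further: NT is the 2HG producing partner of a matched IDH1 knockdown line; potency means the concentration at half of the fitted maximal effect; 0% = DMSO-treated cells and -100% = media-only wells without cells; nearly all actives have a fitted effect of over 55% in size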
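Luminescent CellTiter-Glo readout after 48 hours of compound exposure at 37 degrees C defined viability of HT-1080-NT cells. Activity was normalized to DMSO wells and cell-free media wells; concentration-response curves were fitted and assigned curve classes.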
DT40 TDP1 CPT: growth inhibition of DT40 Tdp1-/-;hTDP1 cells with camptothecin (screen for TDP1 inhibitors). chicken DT40 Tdp1-/-;hTDP1 cells + 20 nM CPT, ATP luminescence, 48 h. Potency, µM (highest dose often 46.2 µM), for inactives: at the highest dose activity change, negative = growth inhibition, most hits filed as inhibitors. 420,000 compounds, 12% hits. AID 686979; further: potency means the concentration at half of the fitted maximal effect; nearly all actives have a fitted effect of over 55% in size
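Cell growth measured by CellTiter-Glo luminescence after a minimum 48 h, 37 C compound exposure with 20 nM CPT in Tdp1-knockout DT40 cells stably expressing hTDP1, seeded 400/well; qHTS titration format.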
HT1080 IDH1KD tx: toxicity to HT-1080 IDH1 knockdown cells (counter line); AID 686971; HT-1080 IDH1 knockdown viability, ATP luminescence, 48 h; Potency, µM (series often up to 46.1 µM), for the others: top-dose activity, negative = toxicity, usual class: cytotoxic; 360,000 compounds, 2% hits;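 further: potency means the concentration at half of the fitted maximal effect; 0% = DMSO wells and -100% = cell-free medium wells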
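Assay cells: HT-1080 with IDH1 knockdown, 750 per well, RPMI/5% FBS. Exposure: 48 h at 37 °C following 2 h pre-incubation. Read: CellTiter-Glo luminescence; fitted concentration-response, curve class assigned.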
DT40 TDP1 no CPT: qHTS for Inhibitors of human tyrosyl-DNA phosphodiesterase 1 (TDP1): qHTS in cells in absence of CPT. AID 686978, 2013. DT40 Tdp1-/- hTDP1 cells, no CPT, ATP luminescence, 48 h. 420,000 compounds, 15% hits. Potency, µM (highest dose often 46.2 µM), for inactives: at the highest dose activity change, negative = growth inhibition, usual class: inhibitors; further: potency means the concentration at half of the fitted maximal effect; nearly all actives have a fitted effect of over 55% in size
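DT40 Tdp1-/-;hTDP1 cells, no CPT (DMSO vehicle only), 400 cells/well; compounds pin-transferred; ≥48 hr, 37 °C; CellTiter-Glo 30 min RT dark, luminescence read.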
Numbers without * were called inactive; ? = inconclusive; nt = no result given. Unless noted, the call rests on the fitted dose curve; in most records, active means well fitted curve in the direction sought with a large enough effect; inconclusive means small, poorly fitted or top-dose-only effect, or another doubt; inactive means no such curve, though single readings can be large; an effect the other way counts as inactive or inconclusive. Unless noted, on the % scale 0 is the no-effect control and ±100 the full control effect.

SMILES	IL1B secr inh	HT1080NT lethal	DT40 TDP1 CPT	HT1080 IDH1KD tx	DT40 TDP1 no CPT
CNc1cc(-c2ccccc2CN(C)C)ncn1	nt	nt	-7%	nt	-9%
CCOC(=O)c1ccc(NC(=O)COc2cccc3c(=O)n(C)ccc23)cc1	nt	nt	21µM*	nt	18µM*
Cc1ccc(-c2nnc(CSc3nc(C(C)C)nc4sc(C)c(C)c34)o2)cc1	7	?	?	18%	?
N#CC1=C(N)OC2=C(C(=O)CCC2)C1c1cc2c(cc1Br)OCO2 (configuration not stated)	-10	-4%	-4%	-2%	-14%
CCOC(=O)C1CCCN(c2ncnc3c2cnn3-c2ccc(Cl)cc2)C1 (configuration not stated)	-12	11%	-25%	?	?
O=[N+]([O-])c1c(NCCCO)cc(N2CCCCCC2)c2nonc12	1	-12%	-17%	-2%	?
O=S(=O)(c1ccccc1)N1CCN=C1SCc1ccc(Cl)cc1	8	4%	?	2%	18µM*
Cc1cc(C)c(NC(=O)CSc2nnc(SCC(=O)Nc3c(C)cc(C)cc3C)n2N)c(C)c1	1	11%	15µM*	7%	?
Cc1[nH]nc2c1C(C(C)C)C(C#N)=C(N)O2 (configuration not stated)	-87*	-12%	?	-10%	?
N#C/C(=C\c1c(Cl)cccc1Cl)c1nc2ccccc2o1	?	-8%	-18%	?	0%
O=c1c(NCc2cccs2)nccn1-c1ccc(F)cc1	nt	nt	-17%	nt	?
Cc1ccccc1OCC(=O)Nc1ccccc1C(=O)OCc1cc(=O)n2ccsc2n1	nt	nt	-10%	nt	-19%
Cc1ccc(S(=O)(=O)NN2C(=O)/C(=C\c3ccc(Cl)cc3)SC2=S)cc1	6	0%	9%	19%	-9%
CCOc1ccccc1CNC(=O)C1CCN(c2nn3c(=O)cc(C)nc3s2)CC1	-21	-17%	?	-14%	-24%
CS(=O)(=O)N1CCC(C(=O)N2CCN(c3ccccc3F)CC2)CC1	14	8%	-15%	2%	-7%
Cc1ccc(NC(=O)COc2ccc3oc4c(c3c2)CCCC4)nc1	-1	3%	?	7%	8.2µM*
Cc1ccc(C)c(N2CCN(C(=O)c3cc4ccc5cccnc5c4[nH]3)CC2)c1	nt	nt	29µM*	nt	?
CN(C)S(=O)(=O)c1ccc2c(c1)C(CC(=O)O)OC2=O (configuration not stated)	-7	0%	-2%	-3%	2%
CC1CCN(CCCNc2cc(NCCO)c([N+](=O)[O-])c3nonc23)CC1	15	6%	1%	0%	-1%
O=C(CSc1ncnc2scc(-c3ccccc3)c12)N1CCN(Cc2ccc3c(c2)OCO3)CC1	-25	-12%	?	-29%	13µM*
COc1ccc(-c2cn3nc(N4CCCC(C(=O)Nc5cccc(Cl)c5C)C4)sc3n2)cc1 (configuration not stated)	nt	nt	?	nt	21µM*
CC(=O)N1C[C@H]2CON(C)[C@H]2C[C@H]1c1ccccc1Br	3	21%	-1%	7%	0%
CCC(=O)NC(c1ccc(Cl)cc1Cl)c1ccc2cccnc2c1O (configuration not stated)	-85*	15µM*	5.2µM*	?	5.2µM*
